Here are results for 53 compounds from ChEMBL document CHEMBL4513216, “Probing the Open Global Health Chemical Diversity Library for Multistage-Active Starting Points for Next-Generation Antimalarials” (ACS Infect Dis, 2020).

The structures appear in SMILES notation. The campaign covered roughly 69,000 compounds. About 8,600 (12%) showed an effect of 50% or more. This excerpt belongs to a sample that is enriched for strong results.

This experiment has as its system Plasmodium berghei. Briefly: Screen against P. berghei liver stage (PbLuc), transformed with Luciferase, at 10uM. Format: functional, HepG2. The settings on record: tested at 10 uM.
On to `O=C(NCc1cnc2n1CCN(Cc1cccs1)C2)c1ccno1`, for which the INHIBITION is 12.2%.

Consider `CC(C)c1ccc(/C=C/CC(=O)NC2CCN(C(N)=O)C2)cc1` (stereo not drawn), for which the INHIBITION was found to be 36.5%.

Consider `CCN1CCc2[nH]nc(C(=O)N3CCCC3C)c2C1` (stereo not drawn), for which the INHIBITION was -65.2%.

For the compound `Fc1ccc(N2CCCN(c3ccc(Cn4ccnc4)cn3)CC2)cc1`, the INHIBITION amounted to 92.8%.

For the compound `CCC(CO)N(Cc1cccs1)C(=O)Cc1ccncc1` (stereo not drawn), the INHIBITION turned out to be 41.4%.

Take `Cc1cccc(Nc2cc(C)nc(C3CCCCN3CC(N)=O)n2)n1` (stereo not drawn): the INHIBITION was 18.9%.

For the compound `O=C(c1ccsc1)N1CCC2(CCN2Cc2ccc(F)cc2)C1` (stereo not drawn), the INHIBITION is -7.7%.

Turning to `CNC(=O)CN1CCOCC2(CN(CCC(F)(F)F)CCO2)C1` (stereo not drawn), the INHIBITION was 43.9%.

For `C=C(C)COc1ccccc1CN1CCC(C(=O)NCC)C1` (stereo not drawn), the INHIBITION is listed as 3.06%.

Regarding `CN(C)c1ccc(NC(=O)NCC2CCOC2)cn1` (stereo not drawn), the INHIBITION was found to be 77.85%.

With `c1ccc(CN2CCN3C[C@H](Oc4cncnc4)C[C@H]3C2)nc1`, the INHIBITION turned out to be -8.6%.

Regarding `Cc1ccc(-n2nc3n(c2=O)CCN(C(=O)c2ccc(Cl)cc2)C3)cc1`, the INHIBITION came to 15.9%.

On to `Cc1nc(N2CCN(c3ccccc3)CC2)c2c(n1)c(C)nn2C`, for which the INHIBITION is 25.1%.

As for `Cc1csc([C@@H]2C[C@H]3CN(c4ncc(F)cn4)C[C@H]3O2)n1`, the INHIBITION is 22.6%.

Regarding `CCc1nc2n(n1)CC(NCc1nc(Cc3ccccc3)no1)CC2` (stereo not drawn), the INHIBITION is recorded as 19.6%.

Turning to `O=C(NCc1cccs1)[C@@H]1CC[C@@H]2[C@@H](CCN2c2ncccn2)O1`, the INHIBITION came out at 3.25%.

As for `CC(c1nc(C2CC2)no1)N1CCc2c(ncn2C)C1` (stereo not drawn), the INHIBITION is 56%.

Turning to `Cn1cccc1C(=O)N1CCC2(CC1)CCN2S(C)(=O)=O`, the INHIBITION is recorded as 20.1%.

`FC(F)(F)c1cccc(-c2c[nH]c(C3CCCN3)n2)c1` (stereo not drawn): the INHIBITION came out at -14.8%.

As for `CC(O)(CN1CCC(O)CC1)c1cccc(C(F)(F)F)c1` (stereo not drawn), the INHIBITION is -37.7%.

For `CCc1[nH]ncc1C(=O)N1CCCN(Cc2nccn2C(C)C)CC1`, the INHIBITION came out at -33.8%.

Turning to `Cc1cc(C2CCN(S(=O)(=O)c3cn(C)cn3)CC2)ccn1`, the INHIBITION was 17.1%.

For `Cc1cccc(-c2nccnc2C2CCCN(C)C2)c1C` (stereo not drawn), the INHIBITION was determined as 35.2%.

On to `CC(C)CNC(=O)CNc1c(NCc2ccco2)c(=O)c1=O`, for which the INHIBITION is reported as 31.3%.

As for `CN1CCN(CCO)C(=O)C12CCN(Cc1ccsc1)CC2`, the INHIBITION was determined as 18.2%.

On to `COc1ccc(OC)c(C(O)CN2CCN(c3cccc(C)c3)CC2)c1` (stereo not drawn), for which the INHIBITION is given as 34.5%.

`CC1CCCCN1C(=O)c1nc2c(n1C(C)C)CCN(C)C2` (stereo not drawn): the INHIBITION was found to be 58.5%.

In the case of `Cc1cc(C)n(CC2CCCN2C(=O)c2ccc3nncn3c2)n1` (stereo not drawn), the INHIBITION stood at -54.6%.

With `CC(C)n1ncc2c1NC(=O)CC21C(=O)Nc2c(Br)cc(Cl)cc21` (stereo not drawn), the INHIBITION amounted to 59.3%.

With `O=C(CN1CCC(c2ccnn2CCO)CC1)NCC1CC1`, the INHIBITION was 33.3%.

For `CC(C)c1nccn1C1CCCN(C(=O)CCNS(C)(=O)=O)C1` (stereo not drawn), the INHIBITION turned out to be 36.1%.

In the case of `COc1cccc(CN2CCN(c3ccc4nncn4n3)C(C)C2)c1` (stereo not drawn), the INHIBITION came out at 83%.

Turning to `CC(=O)N1CCc2nnc(C3CCCCN3CC3CC3)n2CC1` (stereo not drawn), the INHIBITION amounted to 3.91%.

Turning to `CC(C)Nc1cccc(CNC(=O)N2CCCC2)c1`, the INHIBITION is recorded as 24.2%.

`Fc1cnc(N2CCCn3c(CN4CCOCC4)nnc3C2)nc1`: the INHIBITION came out at -16.9%.

For the compound `Cn1ccnc1C(=O)N1CCC2(CCN2Cc2ccc(F)cc2)C1` (stereo not drawn), the INHIBITION came to 25.8%.

Consider `Cc1nnc2n1CCN(c1nn3cc(C(C)(C)C)nc3s1)C2`, for which the INHIBITION is given as -1.15%.

As to `CS(=O)(=O)N1C[C@@H](Oc2ccccn2)[C@H]2OCCC[C@H]21`, the INHIBITION is given as 29%.

With `Cc1nnc2n1CCN(C(=O)CN1C(=O)CCCc3ccccc31)C2`, the INHIBITION was found to be 2.82%.

For the compound `CC(c1cccc(-c2ncccc2F)c1)N(C)C` (stereo not drawn), the INHIBITION turned out to be -17.4%.

Consider `CCc1nc(C)c(C(=O)NCCNc2ncnc3sccc23)s1`, for which the INHIBITION is reported as 93.3%.

In the case of `CN(Cc1ccco1)C1CCC12CCN(C(=O)c1ccnnc1)CC2` (stereo not drawn), the INHIBITION is -39.3%.

`CC(=O)NCCNC(=O)CNC1CCCN(c2ccc(C)nn2)C1` (stereo not drawn): the INHIBITION was 47%.

As to `COCCNc1nc(N2CCCC2)nc2nccnc12`, the INHIBITION is 6.29%.

As for `Cc1ccccc1OCCCC(=O)NCC1CN(C)CCO1` (stereo not drawn), the INHIBITION amounted to 22.265%.

As to `CN1CCC(c2nnc(CN3CCCCC3)n2C)CC1`, the INHIBITION came to 25.4%.

As for `O=C(CC1CC1)N[C@@H]1CN(Cc2nccs2)C[C@@H]2CCCO[C@@H]21`, the INHIBITION stood at 29%.

Turning to `CCn1c(CC2CCN(S(=O)(=O)c3cccc(C)c3)CC2)nn(C)c1=O`, the INHIBITION is reported as 37.4%.

As to `Cc1cccc(C(=O)N2CCO[C@H]3[C@H](OCCN(C)C)CC[C@@H]32)n1`, the INHIBITION is given as 54%.

For the compound `Cc1cnn(CC2CCCN2C(=O)c2ccc(F)cc2Cl)c1` (stereo not drawn), the INHIBITION was -81.1%.

Turning to `CCCc1noc(CNc2cc(C[S+](C)[O-])ccc2Cl)n1` (stereo not drawn), the INHIBITION is recorded as 30.9%.

In the case of `COc1cc(OC)cc(C(=O)NCC(c2cccn2C)N2CCCC2)c1` (stereo not drawn), the INHIBITION is reported as 28.4%.

Take `CCNC(=O)C(C)NC(=O)c1cnc(-c2ccc(C)cc2C)s1` (stereo not drawn): the INHIBITION is given as 50.5%.
